Experimental findings from PubChem BioAssay AID463173 (ICCB-Longwood Screening Facility, Harvard Medical School, 2010) are described below.

Molecules are shown by their SMILES. The campaign covered roughly 52,000 compounds. About 4,300 (8.3%) were called active. Cut-off read from the data, not from the text of the source: active = survival mostly below about 52% (no sharp cut-off); inactive = mostly above about 56%. The full list was thinned out, with actives kept by preference.

For this test, the system named is DeltatarO mutant. Description: growth inhibition of S. aureus wild type versus tarO mutant, primary screen, teichoic acid synthesis inhibitors, RN4220, OD600 (AID 463173). The note with it: OD600, 18 h, active compounds read low, screened at 18.75 µg/mL (by protocol).
On to `Cc1cc(C)cc(OCC(=O)N(Cc2ccc(C)o2)C2CCS(=O)(=O)C2)c1` (centres undefined), for which the survival was 89% (inactive).

`COc1ccc(N2CCN(C(=O)C(C)n3c(=O)cc(C(F)(F)F)c4c(C)nn(C)c43)CC2)cc1` (centres undefined): the survival is 97% (inactive).

With `O=c1nc2sc3ccccc3n2c(=O)n1-c1ccc(Cl)c(Cl)c1`, the survival is 22% (active).

`CCc1ccc(CNc2ncc(-c3cccc(OC)c3)n2C)cc1`: the survival is 8% (active).

Take `CCCCn1c(=NC(=O)c2cc3ccccc3o2)c(C(=O)OCC)cc2c(=O)n3ccccc3nc21`: the survival is 107% (inactive).

As to `COc1cc(OC)c(NC(=O)C(C)n2nc(-c3ccc(C)cc3)c3c(c2=O)CCCC3)cc1Cl` (centres undefined), the survival was 39% (active).

On to `CCC(=O)N1CCc2cc(Br)cc(S(=O)(=O)CCC(=O)N3CCN(c4ccccc4F)CC3)c21`, for which the survival was 80% (inactive).

`Cc1cc(NC(=O)CCNS(=O)(=O)c2cccc3nsnc23)ccc1Br`: the survival was 102% (inactive).

In the case of `Cc1ccc(SCC(=O)Nc2ccc3oc(-c4ccc(F)cc4)nc3c2)cc1`, the survival was 80% (inactive).

For `COc1ccc(S(=O)(=O)N(C(=O)c2ccncc2)c2ccc3oc(C)c(C(C)=O)c3c2)cc1`, the survival is 152% (inactive).

For the molecule `Cc1cccc(C)c1Nc1c(-c2ccc(O)cc2)nc2sccn12`, the survival was 28% (active).

Take `COc1ccc(N(CC(=O)NCc2ccc(F)cc2)S(=O)(=O)c2c(C)n[nH]c2C)cc1`: the survival is 79% (inactive).

In the case of `Cc1ccccc1CN1C(=O)C(O)(CC(=O)c2cccc(Br)c2)c2ccccc21` (centres undefined), the survival is 71% (inactive).

In the case of `Cc1ccc(-c2cn3c(n2)sc2cc(C(=O)NCCCc4ccccc4)ccc23)cc1`, the survival was 72% (inactive).

On to `O=c1c(=O)n(-c2ccccc2)ccn1Cc1c(F)cccc1Cl`, for which the survival is 44% (active).

As for `Cc1c(C(=O)N(Cc2ccc(N(C)C)cc2)C2CCS(=O)(=O)C2)oc2ccccc12` (centres undefined), the survival is 42% (active).

For the molecule `CN(C)c1ccc(/C=C(/NC(=O)c2ccccc2)C(N)=O)cc1`, the survival is 86% (inactive).

`Cc1ccccc1OCCCCn1c(-c2ccc(Cl)cc2)nc2ccccc2c1=O`: the survival was 71% (inactive).

Take `CN(C(=O)Nc1cn(C)c(=O)c2ccccc12)c1ccccc1`: the survival is -5% (active).

In the case of `Cc1oc2ccc(NS(=O)(=O)c3ccc(F)cc3)cc2c1C(=O)O`, the survival is 193% (inactive).

For `CC(=O)N1c2c(cc(Br)cc2S(=O)(=O)Nc2ccc(OC(F)(F)F)cc2)CC1C` (centres undefined), the survival is 66% (inactive).

Consider `CCC(=O)N1CCc2cc(Br)cc(S(=O)(=O)NCCc3cccc(C)c3)c21`, for which the survival is 102% (inactive).

As to `Cc1ccccc1C(=O)Nc1nnc(S(=O)(=O)N(C)Cc2ccccc2)s1`, the survival was 75% (inactive).

Regarding `Cc1ccc(C)c(CN2C(=O)c3ccccc3Sc3ccc(C(=O)NCc4ccc5c(c4)OCO5)cc32)c1`, the survival is 89% (inactive).

Consider `O=c1[nH]nc(SC(F)(F)C(F)(F)C(F)(F)F)c(=O)[nH]1`, for which the survival is 37% (active).

For the molecule `CCOC(=O)c1cc(-c2ccccc2)n(CCC(=O)Nc2cc(C)cc(C)c2)c1C`, the survival was 99% (inactive).

On to `CCOc1ccc(NC(=O)CCNS(=O)(=O)c2cccs2)cc1`, for which the survival is 51% (inactive).

Turning to `CC(C)(C)C1CCc2oc3ccc(NS(=O)(=O)c4cc(Cl)ccc4Cl)cc3c2C1` (centres undefined), the survival is 73% (inactive).

For the molecule `Cc1ccc(C)c(-n2nnc(C(=O)Nc3ccc(Br)cc3)c2C)c1`, the survival is 18% (active).

Consider `Cc1nc2ccc(S(=O)(=O)CCC(=O)Nc3ccc(C(C)C)cc3)cc2s1`, for which the survival was 50% (inactive).

For the molecule `O=C1c2[nH]nc(-c3ccccc3O)c2C(c2cccc(Br)c2)N1Cc1ccncc1` (centres undefined), the survival is 85% (inactive).

Take `CCCCN(CC)C(=O)CSc1nc2n[nH]c(C)c2c(=N)n1-c1cccc(OC)c1`: the survival was 109% (inactive).

In the case of `COC(=O)CSc1nc(-c2ccccc2)cc(C(F)(F)F)n1`, the survival was 88% (inactive).

With `O=C(NCc1cccc(F)c1)c1ccc(NC(=O)c2nsc3ccccc23)cc1`, the survival is -2% (active).

As to `Cc1sc2c(c1C)c(=O)n(CCc1ccccc1)c(=O)n2Cc1cccc(F)c1`, the survival is 16% (active).

Regarding `CN(Cc1ccc(F)cc1)S(=O)(=O)c1nnc(NC(=O)c2ccccc2Cl)s1`, the survival is 85% (inactive).

For the molecule `COc1ccccc1CNS(=O)(=O)c1ccc2c(c1)NC(=O)CC(=O)N2`, the survival was 89% (inactive).

Consider `CCc1cccc(C)c1NC(=O)Cn1nc(C)n2cccc2c1=O`, for which the survival was 92% (inactive).

For the molecule `COc1ccc(NC(=O)Cn2nnc(C(=O)Nc3ccc(F)c(Cl)c3)c2N)cc1OC`, the survival was 37% (active).

Consider `Cn1c(-c2ccccc2)cnc1SCc1ccccc1`, for which the survival was 108% (inactive).

For the molecule `Cc1ccc(NC(=O)c2c(NC(=O)c3ccccc3Cl)sc3c2CCC3)cc1`, the survival was 160% (inactive).

Consider `CCc1ccccc1NC(=O)c1ccc2c(c1)N(Cc1cccc(Cl)c1)C(=O)c1ccccc1S2(=O)=O`, for which the survival is 81% (inactive).

Take `Cc1cc(Cl)ccc1NC(=O)CN1C(=O)C(=O)c2ccccc21`: the survival was 71% (inactive).

Turning to `CCC(C(=O)Nc1ccccc1)n1nc(-c2cc(C)ccc2C)ccc1=O` (centres undefined), the survival was 37% (active).

As to `COC(=O)c1ccc(N2C(=O)c3ccc(N)cc3C2=O)cc1`, the survival was 73% (inactive).

Take `Cc1cc(=O)n(Cc2c(F)cccc2Cl)c2c1c(C)nn2C`: the survival was 81% (inactive).

As to `COc1ccc(-c2nc(SCC(=O)NC3CCCC3)c(-c3ccc(C)cc3)[nH]2)cc1OC`, the survival is 57% (inactive).

On to `Cc1nc2ccn(Cc3cccs3)c(=O)c2cc1C(=O)N1CCN(c2ccccc2)CC1`, for which the survival is 83% (inactive).

As for `Cc1cc(C)cc(N2C(=O)CSC23C(=O)N(CC(=O)Nc2ccc(F)cc2F)c2ccccc23)c1` (centres undefined), the survival is 99% (inactive).

As for `Cc1cc(C)c2nc(NCCNC(=O)C3CCCCC3)c(C#N)cc2c1`, the survival is 93% (inactive).

With `CCOc1ccc(C2CC(=O)Nc3cc4c(cc32)OCO4)cc1OC` (centres undefined), the survival was 120% (inactive).

In the case of `COc1cccc(C(C(=O)NC2CCCCC2)N(C(=O)c2ccccn2)c2cccnc2)c1` (centres undefined), the survival was 81% (inactive).

Regarding `CCN(CC)c1ccc(NC(=O)Cn2cc3c(n2)CCCC3)c(C)c1`, the survival is 121% (inactive).

Take `CCN(Cc1ccccc1)C(=O)Cn1c(=O)cc(C)c2c(C)nn(-c3cccc(F)c3)c21`: the survival is 72% (inactive).

With `Cc1cc(Br)ccc1NC(=O)C(NS(=O)(=O)c1cccs1)c1ccccc1` (centres undefined), the survival is 31% (active).

With `Cc1ccc(C(=O)Nc2ccc(C(=O)O)cc2)cc1S(=O)(=O)Nc1ccccc1`, the survival was 74% (inactive).

As to `COc1ccc(Nc2ncc(C(=O)N3CCN(c4cccc(Cl)c4)CC3)c3ccccc23)cc1`, the survival is 62% (inactive).

As to `Cc1ccc(OCc2nc(-c3ccc(C(=O)N4CCN(c5ccc(Cl)cc5)CC4)cc3)oc2C)cc1`, the survival was 76% (inactive).

As for `CCc1[nH]nc2c1C1(C(=O)Nc3ccc(Cl)cc31)C(C#N)=C(N)O2` (centres undefined), the survival was 78% (inactive).
